# Data reported in the supplement of paper PMC3334620.
# Over roughly 33,000 sequences, “E-score (-0.5 to 0.5)” has its median near -0.056; the highest 2% begin near 0.38. The sample as a whole holds a higher share of the highest values than the screen did.
# Target: Stb4 (UniProt P50104)
# Assay: PBM E-score (8-mer binding enrichment) (E-score (-0.5 to 0.5)); higher = stronger / more preferred TF binding
# Details: protein concentration: 200 nM; construct: GST-DNA-binding domain
# Method: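 Universal 'all 10-mer' protein binding microarrays (Agilent AMADID 015681) probed with GST-tagged S. cerevisiae TFs (full-length or DBD) made by in vitro transcription/translation (PURExpress), about 100-200 nM. Bound TF was detected with fluorescent anti-GST. Each ungapped 8-mer (which stands for itself and its reverse complement) is scored by the PBM enrichment score (E-score), a modified Wilcoxon-Mann-Whitney statistic from -0.5 to +0.5, computed with the Universal PBM Analysis Suite. Scale: above 0.35 generally sequence-specific binding.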
# UniProt P50104, sequence (P50104 whole entry): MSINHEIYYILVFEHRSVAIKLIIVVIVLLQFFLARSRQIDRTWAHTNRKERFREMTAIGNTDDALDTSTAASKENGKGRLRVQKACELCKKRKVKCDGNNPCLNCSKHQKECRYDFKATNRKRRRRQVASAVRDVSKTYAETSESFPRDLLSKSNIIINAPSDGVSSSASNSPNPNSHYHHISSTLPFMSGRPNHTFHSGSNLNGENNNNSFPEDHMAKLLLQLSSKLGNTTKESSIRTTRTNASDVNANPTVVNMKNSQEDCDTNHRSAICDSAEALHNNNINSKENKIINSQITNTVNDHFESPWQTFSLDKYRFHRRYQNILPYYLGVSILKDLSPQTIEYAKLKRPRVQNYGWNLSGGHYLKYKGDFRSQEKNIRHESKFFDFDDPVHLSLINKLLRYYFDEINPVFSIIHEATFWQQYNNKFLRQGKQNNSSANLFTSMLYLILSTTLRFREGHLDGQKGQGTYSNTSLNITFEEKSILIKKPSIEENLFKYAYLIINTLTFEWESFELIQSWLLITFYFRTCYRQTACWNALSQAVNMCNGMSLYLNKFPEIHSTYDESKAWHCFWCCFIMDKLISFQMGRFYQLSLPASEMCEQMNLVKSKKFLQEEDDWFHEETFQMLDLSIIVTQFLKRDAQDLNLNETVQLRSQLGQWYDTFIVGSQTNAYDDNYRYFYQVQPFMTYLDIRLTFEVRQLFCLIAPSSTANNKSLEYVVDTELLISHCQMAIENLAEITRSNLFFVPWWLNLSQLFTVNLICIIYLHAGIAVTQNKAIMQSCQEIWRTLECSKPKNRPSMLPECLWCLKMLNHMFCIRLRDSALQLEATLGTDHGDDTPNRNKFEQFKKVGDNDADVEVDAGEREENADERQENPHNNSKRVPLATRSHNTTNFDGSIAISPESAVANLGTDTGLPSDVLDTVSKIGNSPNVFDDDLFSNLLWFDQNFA
row,Sequence,PBM E-score
1,AGCCCGTC,-0.0989
2,ATACCCGC,0.328
3,CATCTGTC,0.0312
4,GCCAATAA,0.0672
5,GATAGTTA,0.0424
6,AGTTACTA,-0.103
7,GACCGAGA,0.339
8,AGGTTGCG,-0.269
9,CTGCAGTA,-0.353
10,AACGGCAT,0.232
11,CCCTACAA,-0.218
12,GCCGAAAA,0.438
13,GCGATTGA,-0.113
14,GGAGGAAC,-0.0445
15,CCTCCGGA,0.307
16,AGTTCACA,-0.153
17,AACTCGTG,0.0628
18,CGCTCGGC,0.412
19,CGGAATCA,0.388
20,CAACTAGA,-0.182
21,ATTATCCC,0.0679
22,CGTCGGAC,0.269
23,TAGTTTGA,-0.121
24,GTCCGACA,0.213
25,CAAAATAC,-0.00837

row,Sequence,PBM E-score
1,CGAGTCTC,0.0605
2,CCCGCCGA,0.367
3,CCCGGAAC,0.416
4,CTTTCGAA,-0.204
5,CGTATGGA,-0.0248
6,CGCATCCG,0.408
7,AGGCTCGA,-0.126
8,AACCGTCT,0.00908
9,AAGGGTTC,-0.14
10,CCTTCCTA,-0.354
11,AGCCGAGA,0.436
12,CCCAGTGC,-0.0453
13,ATACCCCG,0.205
14,AACTTAGT,0.0161
15,GGCACAAA,0.104
16,CACCGGAG,0.125
17,CCGAGCAA,0.406
18,GTTTCGGA,0.43
19,AACGCACC,-0.0468
20,CCTGGGTC,-0.126
21,AGGCAGGA,-0.188
22,CGTTCGGC,0.368
23,ATCGGTAC,0.329
24,ATTCCCGG,0.372
25,AGCTAAGA,-0.055

row,Sequence,PBM E-score
1,TAATCCGA,0.39
2,TAACCGAA,0.431
3,CCAGACGG,-0.0564
4,TATTCCGA,0.462
5,CAGCCTGG,-0.203
6,AGGTTTAC,-0.0584
7,ACTCGTAA,0.0295
8,ATCAAGGC,-0.111
9,AGATAAAC,0.00284
10,ATCGCCCG,0.152
11,AAACTGTG,-0.12
12,CCGGCACA,0.307
13,TATCCGGA,0.46
14,TACCCGTA,0.31
15,GCTATAGC,-0.096
16,GGCTCGAA,-0.0314
17,GACTCGCA,-0.0572
18,CTTCCGGA,0.396
19,CGGTGGAG,0.121
20,AAGGGCAA,0.158
21,GGGGAAGA,-0.186
22,GGGAAAGA,-0.0458
23,CGAGCCGC,0.328
24,ACCACCCT,-0.162
25,CCACCACG,-0.109

row,Sequence,PBM E-score
1,ACCCGAAC,0.463
2,CAGTTCGC,-0.194
3,ACGATTCT,-0.05
4,AGCGGAAA,0.333
5,CGCGGATC,0.263
6,AGCCCCAC,-0.0851
7,AGTGCACC,0.0754
8,AGGTTCCC,-0.0987
9,ATGTTCCA,-0.0991
10,GTTCTGAA,-0.216
11,GGGGAATA,-0.0405
12,ATCTTGTA,-0.0999
13,ACTCGGCC,0.232
14,ATCTCCGC,0.151
15,GAATCCGA,0.4
16,CTAGCCAC,-0.287
17,ATAGCGTC,-0.209
18,AAACTCGT,-0.228
19,TCGAGGCA,-0.187
20,CTCGGGTC,0.434
21,ATCGGCGG,0.327
22,ACTGGTGA,-0.226
23,CAAGCGAG,0.0404
24,ACGTCGGC,0.307
25,CTGCCGAA,0.411

row,Sequence,PBM E-score
1,AAGAGGCA,-0.186
2,AATCAGGC,-0.174
3,ATTCCGTG,0.363
4,CGCCGATC,0.241
5,GTCGGGGA,0.225
6,ACCTCGAA,-0.105
7,CATTTAGG,-0.174
8,TCTAAAAA,0.0389
9,ATTCGGAA,0.456
10,ACACCCGG,0.331
11,ATCCGGCC,0.394
12,CCCCATCA,-0.137
13,TATCCGAA,0.493
14,ACTAGCAG,-0.298
15,AAGATCCA,-0.0259
16,AATTCCGG,0.358
17,CAAAATTC,0.165
18,CTCGGTAA,0.431
19,CATTCCGC,0.175
20,CAATGCGG,0.0433
21,GGGATACC,0.184
22,ACCTCGGG,0.421
23,AAGACTGA,-0.25
24,ATCCTCGG,0.417
25,ATACCGAG,0.377

row,Sequence,PBM E-score
1,ACTTCCGC,0.379
2,AGCCGAAC,0.411
3,ACGGCCCG,0.284
4,ACACGAGT,-0.0741
5,CGTGCCGC,0.0918
6,ACACTGCG,0.00398
7,ACATTTCC,0.141
8,AATCCGTA,0.12
9,CCGGGAAA,0.33
10,CACGGTGG,-0.061
11,ACGAGATC,-0.0355
12,AAATCGGA,0.399
13,ATCGGTAA,0.336
14,ACGGAACC,0.328
15,TCCGGAAA,0.439
16,ACCACCAA,0.031
17,GCGGGTAA,0.325
18,AGGAAGGA,-0.282
19,AATCGGGC,0.159
20,CTCCGATC,0.229
21,GGCCCACC,0.0688
22,ACGCTCGG,0.42
23,CTCCGTGC,0.217
24,ACGGATCG,0.315
25,CATCGGCG,0.165

row,Sequence,PBM E-score
1,GGGTCGGA,0.392
2,AAGGATAC,-0.152
3,AATGCCGG,0.313
4,CCCTTCGG,0.401
5,GTACCCGA,0.437
6,GATGCGAC,0.0109
7,AATGCAGC,-0.19
8,AAAGTCGC,0.0621
9,CACTGGTA,-0.276
10,AGACCGTG,-0.0481
11,AGCACAGA,-0.121
12,AGTGATAG,-0.33
13,GATCTTCC,0.285
14,CCCTCGTC,0.0826
15,AAATCCGG,0.332
16,ACCTCGTG,-0.0555
17,GAATACCC,0.341
18,TATCCCCA,-0.185
19,CATGCCGA,0.353
20,AACCGAAG,0.362
21,CTAGGCAG,-0.169
22,AAGCCTAC,-0.253
23,ATGTTCCC,0.153
